# Assay results reported in the supplement of paper PMC8728848.
# The entries come from a sample that favours the strongest signals as a whole.
# B1: PV12658A-bvu-496-32-496 (Bacteroides vulgatus) (protein)
# chain: DLDGAITTPAAVELALNGIYYSLPGNGFNVIFPTVSGSFKAGTMWRQEIVSAGNAVYYSERMLPTLSFSDATEWDADYAVIKNANFLETACNRMSDGEFSGNRRAEVLGEIAYLRALAYFNILVRYCEFWDMNSEYGVVMRNEAPSVSNALKARSSVADSYQYILDQLEIAIEKAPDWKKLSQASKEAAKALKARVLLYAGKYTEAVAAVNDAIDTNSPLPEANYGDVFDKFSTTKEILFARVFDQKDATNTSTRQQCYGNSPTKKQGYWGPTNEYVELVGDDPRADAIFSKVDSLMDSRSSAVAYNLKSVKKLLNDANDMPVIFSRVSELYLIKAEALYRSGASISEAYAPIRKLRERAGAEIILPANNEELETAIFNEWMLELSFENWHEWFAMIRFAGYTEKPDFTRLLALNKTLREALEKEYEKSEAQGDNYYQRIIDRRIDAIPSSEISSNLECKQNPGY
# Experiments:
# Experiment in all cases: glycan array binding signal (z-score within array); higher = stronger binding
# Details in all cases: glycan notation: IUPAC condensed, linker removed
# Fuc(a1-2)Gal(b1-4)Glc6S = target: Fuc(a1-2)Gal(b1-4)Glc6S
# Method in brief: (§1)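 From the Consortium for Functional Glycomics database, 3228 arrays were curated, keeping only those whose protein sequence was available. Binding is given as a within-array Z-score averaged across arrays sharing a protein sequence and across linkers. Negative Z-scores can be read as non-binding.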
# [1] = target: Fuc(a1-2)Gal(b1-4)GlcNAc(b1-2)Man
# Method in brief: as §1
# [2] = target: Fuc(a1-2)Gal(b1-4)GlcNAc(b1-2)Man(a1-3)[Fuc(a1-2)Gal(b1-4)GlcNAc(b1-2)Man(a1-6)]Man(b1-4)GlcNAc(b1-4)[Fuc(a1-6)]GlcNAc
# Method in brief: as §1
# [3] = target: Fuc(a1-2)[Gal(a1-3)]Gal(b1-3)GlcNAc(b1-2)Man(a1-3)[Fuc(a1-2)[Gal(a1-3)]Gal(b1-3)GlcNAc(b1-2)Man(a1-6)]Man(b1-4)GlcNAc(b1-4)GlcNAc
# Method in brief: as §1
# [4] = target: Fuc(a1-2)[GalNAc(a1-3)]Gal(b1-4)GlcNAc
# Method in brief: as §1
# [5] = target: Fuc(a1-2)[GalNAc(a1-3)]Gal(b1-4)GlcNAc(b1-3)Gal(b1-4)GlcNAc(b1-3)Gal(b1-4)GlcNAc
# Method in brief: as §1
# Gal(a1-3)Gal(b1-3)GlcNAc = target: Gal(a1-3)Gal(b1-3)GlcNAc
# Method in brief: as §1
# [6] = target: Gal(a1-3)Gal(b1-3)GlcNAc(b1-3)GalNAc
# Method in brief: as §1
# [7] = target: Gal(a1-3)Gal(b1-4)GlcNAc(b1-2)Man(a1-3)[Gal(a1-3)Gal(b1-4)GlcNAc(b1-2)Man(a1-6)]Man(b1-4)GlcNAc(b1-4)GlcNAc
# Method in brief: as §1
# [8] = target: Gal(a1-3)Gal(b1-4)[Fuc(a1-3)]GlcNAc(b1-2)Man(a1-3)[Gal(a1-3)Gal(b1-4)[Fuc(a1-3)]GlcNAc(b1-2)Man(a1-6)]Man(b1-4)GlcNAc(b1-4)GlcNAc
# Method in brief: as §1
# [9] = target: Gal(a1-3)[Gal(a1-4)]Gal(b1-4)GlcNAc
# Method in brief: as §1
# [10] = target: Gal(a1-4)Gal(b1-4)GlcNAc(b1-2)Man(a1-3)[Gal(a1-4)Gal(b1-4)GlcNAc(b1-2)Man(a1-6)]Man(b1-4)GlcNAc(b1-4)GlcNAc
# Method in brief: as §1
# Gal(b1-2)Gal = target: Gal(b1-2)Gal
# Method in brief: as §1
# [11] = target: Gal(b1-3)GalNAc(b1-4)Gal(b1-4)Glc
# Method in brief: as §1
# Gal(b1-3)GlcNAc = target: Gal(b1-3)GlcNAc
# Method in brief: as §1
# [12] = target: Gal(b1-3)GlcNAc(b1-3)Gal(b1-4)GlcNAc(b1-2)[Gal(b1-3)GlcNAc(b1-3)Gal(b1-4)GlcNAc(b1-6)]Man(a1-6)[Gal(b1-3)GlcNAc(b1-3)Gal(b1-4)GlcNAc(b1-2)Man(a1-3)]Man(b1-4)GlcNAc(b1-4)[Fuc(a1-6)]GlcNAc
# Method in brief: as §1
# [13] = target: Gal(b1-3)GlcNAc(b1-3)Gal(b1-4)[Fuc(a1-3)]GlcNAc
# Method in brief: as §1
# Gal(b1-4)GlcNAc = target: Gal(b1-4)GlcNAc
# Method in brief: as §1
# [14] = target: Gal(b1-4)GlcNAc(b1-3)Gal(b1-3)GlcNAc
# Method in brief: as §1
# [15] = target: Gal(b1-4)GlcNAc(b1-3)Gal(b1-4)Glc
# Method in brief: as §1
# [16] = target: Gal(b1-4)GlcNAc(b1-3)Gal(b1-4)GlcNAc(b1-3)Gal(b1-4)GlcNAc(b1-3)Gal(b1-4)GlcNAc(b1-2)Man(a1-3)[Gal(b1-4)GlcNAc(b1-3)Gal(b1-4)GlcNAc(b1-3)Gal(b1-4)GlcNAc(b1-3)Gal(b1-4)GlcNAc(b1-2)Man(a1-6)]Man(b1-4)GlcNAc(b1-4)GlcNAc
# Method in brief: as §1
# [17] = target: Gal(b1-4)GlcNAc(b1-3)Gal(b1-4)GlcNAc(b1-3)GalNAc
# Method in brief: as §1
# [18] = target: Gal(b1-4)GlcNAc(b1-3)[Gal(b1-4)GlcNAc(b1-6)]Gal(b1-4)GlcNAc
# Method in brief: as §1
# [19] = target: Gal(b1-4)GlcNAc(b1-6)GalNAc
# Method in brief: as §1
# [20] = target: GalNAc(a1-3)GalNAc(b1-3)Gal(a1-4)Gal(b1-4)GlcNAc
# Method in brief: as §1
# [21] = target: GalNAc(b1-3)Gal(a1-4)Gal(b1-4)GlcNAc
# Method in brief: as §1
# GalNAc(b1-4)Gal(b1-4)Glc = target: GalNAc(b1-4)Gal(b1-4)Glc
# Method in brief: as §1
# GalNAc6S(b1-4)GlcNAc = target: GalNAc6S(b1-4)GlcNAc
# Method in brief: as §1
# [22] = target: GlcNAc(a1-3)Gal(b1-4)GlcNAc
# Method in brief: as §1
# [23] = target: GlcNAc(b1-2)Gal(b1-3)GalNAc
# Method in brief: as §1
# [24] = target: GlcNAc(b1-3)Gal(b1-4)GlcNAc(b1-3)Gal(b1-4)GlcNAc(b1-3)Gal(b1-4)GlcNAc(b1-3)Gal(b1-4)GlcNAc(b1-2)Man(a1-3)[GlcNAc(b1-3)Gal(b1-4)GlcNAc(b1-3)Gal(b1-4)GlcNAc(b1-3)Gal(b1-4)GlcNAc(b1-3)Gal(b1-4)GlcNAc(b1-2)Man(a1-6)]Man(b1-4)GlcNAc(b1-4)GlcNAc
# Method in brief: as §1
# [25] = target: GlcNAc(b1-3)Gal(b1-4)GlcNAc(b1-3)Gal(b1-4)GlcNAc(b1-3)GalNAc
# Method in brief: as §1
# [26] = target: GlcNAc(b1-4)Gal(b1-4)GlcNAc
# Method in brief: as §1
# [27] = target: GlcNAc(b1-4)GlcNAc(b1-4)GlcNAc(b1-4)GlcNAc(b1-4)GlcNAc
# Method in brief: as §1
# [28] = target: Man(a1-3)[Man(a1-6)]Man(a1-6)[Man(a1-3)]Man(b1-4)GlcNAc(b1-4)GlcNAc
# Method in brief: as §1
# [29] = target: Neu5Ac(a2-3)Gal(b1-3)GalNAc
# Method in brief: as §1
# [30] = target: Neu5Ac(a2-3)Gal(b1-3)GlcNAc(b1-2)Man(a1-3)[GlcNAc(b1-4)][Neu5Ac(a2-3)Gal(b1-3)GlcNAc(b1-2)Man(a1-6)]Man(b1-4)GlcNAc(b1-4)GlcNAc
# Method in brief: as §1
# [31] = target: Neu5Ac(a2-3)Gal(b1-3)[Fuc(a1-4)]GlcNAc(b1-3)Gal(b1-3)[Fuc(a1-4)]GlcNAc
# Method in brief: as §1
# [32] = target: Neu5Ac(a2-3)Gal(b1-4)GlcNAc(b1-2)Man
# Method in brief: as §1
# [33] = target: Neu5Ac(a2-3)Gal(b1-4)GlcNAc(b1-3)Gal(b1-4)GlcNAc(b1-3)Gal(b1-4)GlcNAc(b1-2)Man(a1-3)[Neu5Ac(a2-3)Gal(b1-4)GlcNAc(b1-3)Gal(b1-4)GlcNAc(b1-3)Gal(b1-4)GlcNAc(b1-2)Man(a1-6)]GalNAc
# Method in brief: as §1
# [34] = target: Neu5Ac(a2-3)Gal(b1-4)GlcNAc(b1-6)GalNAc
# Method in brief: as §1
# [35] = target: Neu5Ac(a2-3)Gal(b1-4)GlcNAc6S
# Method in brief: as §1
# [36] = target: Neu5Ac(a2-3)Gal(b1-4)[Fuc(a1-3)]GlcNAc(b1-6)[Gal(b1-3)]GalNAc
# Method in brief: as §1
# [37] = target: Neu5Ac(a2-3)Gal(b1-4)[Fuc(a1-3)]GlcNAc(b1-6)[Neu5Ac(a2-3)Gal(b1-3)]GalNAc
# Method in brief: as §1
# [38] = target: Neu5Ac(a2-3)[GalNAc(b1-4)]Gal(b1-4)GlcNAc(b1-3)GalNAc
# Method in brief: as §1
# [39] = target: Neu5Ac(a2-6)Gal(b1-4)GlcNAc(b1-2)Man(a1-3)[GlcNAc(b1-4)][Neu5Ac(a2-6)Gal(b1-4)GlcNAc(b1-2)Man(a1-6)]Man(b1-4)GlcNAc(b1-4)GlcNAc
# Method in brief: as §1
# [40] = target: Neu5Ac(a2-6)Gal(b1-4)GlcNAc(b1-3)Gal(b1-4)GlcNAc(b1-2)Man(a1-3)[Neu5Ac(a2-6)Gal(b1-4)GlcNAc(b1-3)Gal(b1-4)GlcNAc(b1-2)Man(a1-6)]GalNAc
# Method in brief: as §1
# [41] = target: Neu5Ac(a2-6)Gal(b1-4)GlcNAc(b1-3)Gal(b1-4)GlcNAc(b1-3)GalNAc
# Method in brief: as §1
# [42] = target: Neu5Ac(a2-6)GalNAc(b1-4)GlcNAc
# Method in brief: as §1
# [43] = target: Neu5Ac(a2-8)Neu5Gc(a2-3)Gal(b1-4)GlcNAc
# Method in brief: as §1
binder,measurement,setting,value
B1,glycan array binding signal (z-score),Fuc(a1-2)Gal(b1-4)Glc6S,-0.163
same,glycan array binding signal (z-score),[1],-0.199
same,glycan array binding signal (z-score),[2],0.201
same,glycan array binding signal (z-score),[3],3.63
same,glycan array binding signal (z-score),[4],-0.36
same,glycan array binding signal (z-score),[5],0.133
same,glycan array binding signal (z-score),Gal(a1-3)Gal(b1-3)GlcNAc,3.81
same,glycan array binding signal (z-score),[6],-0.252
same,glycan array binding signal (z-score),[7],4.55
same,glycan array binding signal (z-score),[8],0.883
same,glycan array binding signal (z-score),[9],1.73
same,glycan array binding signal (z-score),[10],7.57
same,glycan array binding signal (z-score),Gal(b1-2)Gal,-0.301
same,glycan array binding signal (z-score),[11],0.963
same,glycan array binding signal (z-score),Gal(b1-3)GlcNAc,-0.316
same,glycan array binding signal (z-score),[12],6.34
same,glycan array binding signal (z-score),[13],-0.533
same,glycan array binding signal (z-score),Gal(b1-4)GlcNAc,-0.258
same,glycan array binding signal (z-score),[14],-0.494
same,glycan array binding signal (z-score),[15],-0.266
same,glycan array binding signal (z-score),[16],5.64
same,glycan array binding signal (z-score),[17],3.98
same,glycan array binding signal (z-score),[18],0.41
same,glycan array binding signal (z-score),[19],-0.393
same,glycan array binding signal (z-score),[20],-0.573
same,glycan array binding signal (z-score),[21],-0.363
same,glycan array binding signal (z-score),GalNAc(b1-4)Gal(b1-4)Glc,-0.027
same,glycan array binding signal (z-score),GalNAc6S(b1-4)GlcNAc,-0.216
same,glycan array binding signal (z-score),[22],-0.069
same,glycan array binding signal (z-score),[23],-0.342
same,glycan array binding signal (z-score),[24],0.265
same,glycan array binding signal (z-score),[25],0.161
same,glycan array binding signal (z-score),[26],-0.358
same,glycan array binding signal (z-score),[27],-0.447
same,glycan array binding signal (z-score),[28],0.012
same,glycan array binding signal (z-score),[29],-0.233
same,glycan array binding signal (z-score),[30],-0.433
same,glycan array binding signal (z-score),[31],-0.275
same,glycan array binding signal (z-score),[32],-0.265
same,glycan array binding signal (z-score),[33],7.6
same,glycan array binding signal (z-score),[34],-0.479
same,glycan array binding signal (z-score),[35],-0.525
same,glycan array binding signal (z-score),[36],4.21
same,glycan array binding signal (z-score),[37],-0.336
same,glycan array binding signal (z-score),[38],-0.198
same,glycan array binding signal (z-score),[39],-0.152
same,glycan array binding signal (z-score),[40],10.6
same,glycan array binding signal (z-score),[41],-0.476
same,glycan array binding signal (z-score),[42],-0.163
same,glycan array binding signal (z-score),[43],5.59
